Inconclusive results are not listed. Calls of active or inactive are those of the source. Unless noted, calls come from the whole dose curve; as a rule, active = well fitted curve in the direction sought with a large enough effect in the repeat runs; inconclusive = weak or mixed curves; inactive = no such curve, though single readings can be large; an effect the other way counts as inactive or inconclusive.
Legend:
[1] = qHTS assay to identify small molecule antagonists of the thyroid receptor (TR) signaling pathway - cell viability counter screen (AID 743064); note: nearly all actives have a fitted effect of over 50% in size
How it was run: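 Fluorescence from CellTiter-Fluor, added after 23.5 h exposure at 37 °C, reported viability of GH3.TRE-Luc cells co-treated with compound and 1 nM T3. Measured in the same wells as the luciferase TR readout.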

[2] = qHTS assay to identify small molecule antagonists of the thyroid receptor (TR) signaling pathway (AID 743065); note: series mostly up to about 70 µM; nearly all actives have a fitted effect of over 55% in size
How it was run: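 Antagonism measured as loss of luciferase signal in GH3 cells stably carrying a TRE-luciferase reporter, co-treated with compound and T3 (1 nM final) for 23.5 h at 37 C. Viability was read in the same well by CellTiter-Fluor.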

[3] = system: thyroid hormone receptor (rat, GH3 cells); assay: qHTS assay to identify small molecule agonists of the thyroid receptor (TR) signaling pathway (AID 743066; calls by dose curve)
[4] = biological target: Estrogen receptor (Homo sapiens) (UniProt P03372); assay: qHTS assay to identify small molecule antagonists of the estrogen receptor alpha (ER-alpha) signaling pathway (AID 743069; active = well fitted curve in the direction sought with a large enough effect in the signal ratio in the repeat runs, not every such curve was filed as active; the % refers to the signal ratio)
How it was run: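 Fluorescence intensity from a beta-lactamase FRET substrate served as the read-out. Cells: HEK293 with stably integrated ER-alpha-UAS-bla reporter. Agonist 17beta-estradiol was co-added with compounds; incubation 18 hr at 37C, substrate 2 hr at room temperature.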

[5] = qHTS assay to identify small molecule antagonists of the estrogen receptor alpha (ER-alpha) signaling pathway - cell viability counter screen (AID 743074; calls by dose curve; note: nearly all actives have a fitted effect of over 45% in size)
[6] = biological target: Estrogen receptor (Homo sapiens) (UniProt P03372); assay: qHTS assay to identify small molecule agonists of the estrogen receptor alpha (ER-alpha) signaling pathway (AID 743075; calls by dose curve)
[7] = biological target: Estrogen receptor (Homo sapiens) (UniProt P03372); assay: qHTS assay to identify small molecule agonists of the estrogen receptor alpha (ER-alpha) signaling pathway using the BG1 cell line (AID 743079); note: nearly all actives have a fitted effect of over 20% in size
[8] = qHTS assay to identify small molecule antagonists of the estrogen receptor alpha (ER-alpha) signaling pathway using the BG1 cell line (AID 743080; calls by dose curve;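 note: BG1 cells stimulated with 17beta-estradiol alongside compound; series mostly up to about 70 µM; nearly all actives have a fitted effect of over 25% in size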)
How it was run: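 After 5 days in phenol-red-free 10% charcoal-stripped FBS medium, BG1-Luc-4E2 cells were seeded, left 24 h at 37 C, co-treated with compounds and 17beta-estradiol for 21.5 h, then assayed for viability and luciferase.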

[9] = qHTS assay to identify small molecule antagonists of the estrogen receptor alpha (ER-alpha) signaling pathway using the BG1 cell line - cell viability counter screen (AID 743081);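 note: compound given together with 17beta-estradiol as the ER stimulus; series mostly up to about 70 µM; nearly all actives have a fitted effect of over 45% in size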
Aromatase (Homo sapiens) = Aromatase (Homo sapiens) (UniProt P11511); assay: qHTS assay to identify aromatase inhibitors (AID 743083); note: series mostly up to about 70 µM; nearly all actives have a fitted effect of over 55% in size
[10] = qHTS assay to identify aromatase inhibitors - cell viability counter screen (AID 743084);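 note: cells stimulated with testosterone during compound exposure; nearly all actives have a fitted effect of over 55% in size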
[11] = biological target: Aryl hydrocarbon receptor (Homo sapiens) (UniProt P35869); assay: qHTS assay to identify small molecule that activate the aryl hydrocarbon receptor (AhR) signaling pathway (AID 743085); note: nearly all actives have a fitted effect of over 15% in size; note: potency is the fitted concentration of half-maximal effect;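 for activation: HG2L7.5c1 human HepG2 liver cells with stably integrated DRE-driven firefly reporter; series mostly up to about 70 µM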
How it was run: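 Cell line HG2L7.5c1 (human hepatoma, 20× DRE-luc). Plated, 5 h 37C, compound/DMSO added, 24 h 37C. CellTiter-Fluor 30 min 37C → fluorescence; then ONE-Glo 30 min RT → luminescence.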

[12] = biological target: Peroxisome proliferator-activated receptor gamma (Homo sapiens) (UniProt P37231); assay: qHTS assay to identify small molecule agonists of the peroxisome proliferator-activated receptor gamma (PPARg) signaling pathway (AID 743094; active = well fitted activation curve with a large enough effect in the signal ratio in the repeat runs, not every such curve was filed as active; the % refers to the signal ratio)
How it was run: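 Cells from the PPARg UAS-bla HEK293H line are plated and incubated 5 h at 37C. Compounds in DMSO are pinned in and left 17 h at 37C. LiveBLAzer B/G substrate is then added for 1 h at room temperature before fluorescence is measured.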

[13] = qHTS assay to identify small molecule antagonists of the peroxisome proliferator-activated receptor gamma (PPARg) signaling pathway - cell viability counter screen (AID 743194); note: nearly all actives have a fitted effect of over 55% in size
How it was run: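 Viability was measured as CellTiter-Glo luminescence in GeneBLAzer PPARg UAS-bla HEK293H cells. These cells had been exposed 17 h at 37 C to compounds together with rosiglitazone at 50 nM final, with the beta-lactamase readout taken in the same wells.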

[14] = qHTS assay for small molecule agonists of the antioxidant response element (ARE) signaling pathway (AID 743202; active = well fitted activation curve with a large enough effect in the signal ratio in the repeat runs, not every such curve was filed as active; the % refers to the signal ratio)
How it was run: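 Beta-lactamase reporter activity, read as fluorescence intensity, reflects ARE/Nrf2 pathway induction in HepG2 cells after 16 h compound exposure at 37 C; substrate loading was 2 h at room temperature.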

[15] = qHTS assay for small molecule agonists of the antioxidant response element (ARE) signaling pathway - cell viability counter screen (AID 743203; calls by dose curve; note: nearly all actives have a fitted effect of over 55% in size)
How it was run: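 Cytotoxicity was tested in parallel with the ARE reporter screen. ARE-bla HepG2 cells were exposed to compounds for 16 hrs, and viability was taken from CellTiter-Glo luminescence.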

[16] = qHTS assay for small molecule activators of the heat shock response signaling pathway - cell viability counter screen (AID 743209); note: nearly all actives have a fitted effect of over 50% in size
How it was run: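 Cytotoxicity counter screen run in parallel with the HSE beta-lactamase reporter, using the same wells. HeLa HSE-bla cells received compound for 5 h at 37 C; ATP-based CellTiter-Glo luminescence was measured after 30 min at room temperature.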

[17] = qHTS assay to identify small molecule that activate the aryl hydrocarbon receptor (AhR) signaling pathway - cell viability counter screen (AID 743086);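 note: HepG2 liver cells carrying the AhR DRE luciferase reporter; series mostly up to about 70 µM; nearly all actives have a fitted effect of over 45% in size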
How it was run: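 Cytotoxicity counter screen: CellTiter-Fluor signal (30 min, 37 C) in 4000 HepG2 cells/well carrying the DRE-luciferase reporter, following 24 h compound exposure at 37 C.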

Measured: Potency

Sequence of Peroxisome proliferator-activated receptor gamma (Homo sapiens) (P37231 whole entry, looked up): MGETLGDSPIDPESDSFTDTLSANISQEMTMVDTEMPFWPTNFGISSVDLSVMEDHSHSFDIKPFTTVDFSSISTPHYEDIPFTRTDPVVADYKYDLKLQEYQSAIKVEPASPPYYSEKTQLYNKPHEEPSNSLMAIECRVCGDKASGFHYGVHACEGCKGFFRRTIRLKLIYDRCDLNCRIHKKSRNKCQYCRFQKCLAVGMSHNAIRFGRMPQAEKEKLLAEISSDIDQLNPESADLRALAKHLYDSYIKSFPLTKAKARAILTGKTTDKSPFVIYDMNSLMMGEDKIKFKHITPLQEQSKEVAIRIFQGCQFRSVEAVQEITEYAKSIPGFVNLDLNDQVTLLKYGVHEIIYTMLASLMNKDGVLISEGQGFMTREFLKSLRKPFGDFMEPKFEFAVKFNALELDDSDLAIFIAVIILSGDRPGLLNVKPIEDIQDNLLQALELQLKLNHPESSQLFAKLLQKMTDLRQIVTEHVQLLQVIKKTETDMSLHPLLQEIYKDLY
Sequence of Estrogen receptor (Homo sapiens) (P03372 whole entry, looked up): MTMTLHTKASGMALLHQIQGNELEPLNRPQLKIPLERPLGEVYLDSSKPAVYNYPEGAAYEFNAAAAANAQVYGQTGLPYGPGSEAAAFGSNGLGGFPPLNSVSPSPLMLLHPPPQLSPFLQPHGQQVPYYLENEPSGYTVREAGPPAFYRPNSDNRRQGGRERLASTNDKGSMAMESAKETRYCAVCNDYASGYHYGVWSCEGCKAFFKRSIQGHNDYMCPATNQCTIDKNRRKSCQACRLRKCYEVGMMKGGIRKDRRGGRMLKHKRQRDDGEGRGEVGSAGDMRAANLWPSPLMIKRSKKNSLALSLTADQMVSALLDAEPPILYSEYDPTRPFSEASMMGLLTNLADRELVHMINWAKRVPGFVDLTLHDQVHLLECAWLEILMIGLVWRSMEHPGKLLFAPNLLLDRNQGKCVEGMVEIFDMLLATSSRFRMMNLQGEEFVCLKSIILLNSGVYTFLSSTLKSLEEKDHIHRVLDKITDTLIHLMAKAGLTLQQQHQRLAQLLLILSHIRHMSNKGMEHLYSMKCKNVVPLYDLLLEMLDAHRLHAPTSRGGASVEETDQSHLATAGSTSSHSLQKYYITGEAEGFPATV
Sequence of Aromatase (Homo sapiens) (P11511 whole entry, looked up): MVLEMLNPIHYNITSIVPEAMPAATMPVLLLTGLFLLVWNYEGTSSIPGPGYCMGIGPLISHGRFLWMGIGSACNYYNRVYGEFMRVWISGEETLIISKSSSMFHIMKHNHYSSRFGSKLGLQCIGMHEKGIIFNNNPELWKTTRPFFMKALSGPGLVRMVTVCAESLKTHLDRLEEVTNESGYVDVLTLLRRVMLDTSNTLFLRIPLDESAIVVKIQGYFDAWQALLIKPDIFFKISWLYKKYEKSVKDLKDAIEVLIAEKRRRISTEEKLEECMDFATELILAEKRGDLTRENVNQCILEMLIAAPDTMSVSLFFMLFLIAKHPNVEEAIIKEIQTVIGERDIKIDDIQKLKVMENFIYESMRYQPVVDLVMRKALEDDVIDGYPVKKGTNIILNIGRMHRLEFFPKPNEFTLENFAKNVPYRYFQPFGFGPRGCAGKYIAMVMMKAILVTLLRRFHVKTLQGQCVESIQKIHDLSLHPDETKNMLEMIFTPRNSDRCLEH
Sequence of Aryl hydrocarbon receptor (Homo sapiens) (P35869 whole entry, looked up): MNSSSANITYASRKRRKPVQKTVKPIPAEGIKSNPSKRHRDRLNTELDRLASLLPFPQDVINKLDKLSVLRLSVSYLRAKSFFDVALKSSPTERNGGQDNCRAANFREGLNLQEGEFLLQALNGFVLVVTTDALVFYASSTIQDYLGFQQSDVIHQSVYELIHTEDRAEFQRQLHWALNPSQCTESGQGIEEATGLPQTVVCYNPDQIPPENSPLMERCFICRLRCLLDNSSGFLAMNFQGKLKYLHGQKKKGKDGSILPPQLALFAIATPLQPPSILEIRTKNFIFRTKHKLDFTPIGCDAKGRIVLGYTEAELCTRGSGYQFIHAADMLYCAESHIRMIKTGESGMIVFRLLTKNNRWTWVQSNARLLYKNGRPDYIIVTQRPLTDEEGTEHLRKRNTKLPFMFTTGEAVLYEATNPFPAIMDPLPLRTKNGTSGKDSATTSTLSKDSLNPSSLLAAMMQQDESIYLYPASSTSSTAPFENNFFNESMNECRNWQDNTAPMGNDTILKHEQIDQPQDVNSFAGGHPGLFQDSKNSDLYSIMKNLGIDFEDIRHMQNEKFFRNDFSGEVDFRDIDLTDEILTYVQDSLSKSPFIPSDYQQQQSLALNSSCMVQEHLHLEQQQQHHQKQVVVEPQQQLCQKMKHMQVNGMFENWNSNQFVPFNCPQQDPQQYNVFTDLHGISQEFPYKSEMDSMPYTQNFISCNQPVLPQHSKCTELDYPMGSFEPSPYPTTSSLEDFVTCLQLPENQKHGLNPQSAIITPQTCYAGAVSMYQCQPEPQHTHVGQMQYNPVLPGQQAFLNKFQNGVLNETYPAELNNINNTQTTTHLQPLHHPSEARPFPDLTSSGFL

CCSCC
not listed: [17]
inactive: all other assays above

C/C(=C\C(=O)OCCCCCCCCC(=O)O)C[C@@H]1OC[C@H](C[C@@H]2O[C@H]2[C@@H](C)[C@H](C)O)[C@@H](O)[C@H]1O
not listed: [13] | [14] | [15] | [16]
inactive: all other assays above

C=CC1=C(C(=O)O)N2C(=O)[C@@H](NC(=O)/C(=N\O)c3csc(N)n3)[C@H]2SC1 (stereo in doubt)
not listed: [13] | [14] | [15] | [16]
inactive: all other assays above

C=CCN1C(=O)C(CC(C)C)NC1=S (stereo not given)
not listed: [13] | [14] | [15] | [16]
inactive: all other assays above

COC(=O)[C@H]1[C@H]2C[C@H]3c4[nH]c5ccccc5c4CCN3C[C@H]2CC[C@@H]1O
active: [11] 18.8 µM
not listed: [13] | [14] | [15] | [16]
inactive: all other assays above

COC(=O)C(CN)c1c[nH]c2ccc(OC)cc12 (stereo not given)
not listed: [11] | [13] | [14] | [15] | [16]
inactive: all other assays above

OCl
not listed: [13] | [14] | [15] | [16]
inactive: all other assays above

CO/N=C(\C(=O)N[C@@H]1C(=O)N2C(C(=O)O)=C(CSc3nc(C)c(CC(=O)O)s3)CS[C@H]12)c1csc(N)n1
not listed: [13] | [14] | [15] | [16]
inactive: all other assays above

CCC[C@@H]1C[C@@H](C(=O)N[C@@H]([C@H]2O[C@H](SC)[C@H](OP(=O)(O)O)[C@@H](O)[C@H]2O)[C@H](C)Cl)N(C)C1
not listed: [13] | [14] | [15] | [16]
inactive: all other assays above

O=P(O)(O)C(O)(Cn1ccnc1)P(=O)(O)O
not listed: [13] | [14] | [15] | [16]
inactive: all other assays above

CC(C)=CCC/C(C)=C/CC/C(C)=C/CC/C=C(\C)CC/C=C(\C)CCC=C(C)C
not listed: [11] | [13] | [14] | [15] | [16]
inactive: all other assays above

C[N+](C)(C)CCOP(=O)(O)OP(=O)([O-])OC[C@H]1O[C@@H](n2ccc(N)nc2=O)[C@H](O)[C@@H]1O
not listed: [11] | [13] | [14] | [15] | [16]
inactive: all other assays above

O=C1C2CC3CC1CC(O)(C3)C2
not listed: [13] | [14] | [15] | [16]
inactive: all other assays above

NCC1CCC(C(=O)O)CC1 (stereo not given)
not listed: [11] | [13] | [14] | [15] | [16]
inactive: all other assays above

From PubChem BioAssay (Tox21)
